Data on eleven molecules can be found in PubChem BioAssay (EPA / NIEHS).

Where “and” joins values, the source holds several entries; their conditions need not be identical. Equal entries are not always repeated. Results filed as inconclusive are left out. Calls of active or inactive are those of the source. The calls were made as follows, unless noted: active = hit-call score of the fitted dose curve at least 0.9, where 1 is the maximum; inconclusive = response in the unintended direction; inactive = score below 0.9.

A short description of one assay: VALA_TUBIPS_Agonist_TubuleLength: VALA Sciences human iPS-derived Endothelial Tubule Formation (TUBIPS) Agonism Assay (AID 2284311). The method, then: VALA_TUBIPS_Agonist is a cell-based, multiplexed assay that uses human iPS-derived endothelial cells (iPSC). Measurements were taken 72 hours after chemical dosing in a 96-well plate.VALA_TUBIPS_Agonist_TubuleLength is the one of two assay components measured from the VALA_TUBIPS_Agonist assay. It is designed to make measurements of tubulogenesis, a form of morphology reporter, as detected with fluorescence intensity signals by HCS Fluorescent Imaging technology. This VALA_TUBIPS1 assay was designed to detect chemical activation of tubulogenesis, i.e. agonism.Data from the assay component VALA_TUBIPS_Agonist_TubuleLength was analyzed at the endpoint, VALA_TUBIPS_Agonist_TubuleLength, in the positive analysis fitting direction relative to DMSO as the negative control and baseline of activity. Using a type of morphology reporter, gain-of-signal activity can be used to understand developmental effects. To generalize the intended target to other relatable targets, this assay endpoint is annotated to the neurodevelopment intended target family, where the subfamily is tubulogenesis.
[…]
On to `Cn1cc[nH]c1=S`, for which the outcome was inactive.

As to `CCCC(CCC)C(=O)O`, the molecule was classed as inactive. With `CCN(CC)C(=S)SSC(=S)N(CC)CC`, the result was inactive.

The nature of another assay: IUF_NPC2-5_viability_120hr: Viability Assessment at 120 hours in the Leibniz Research Institute for Environmental Medicine (IUF) Neural Progenitor Cell Migration and Differentiation Assay (NPC2-5) (AID 2284312; active = hit-call score of the fitted dose curve at least 0.9, where 1 is the maximum; inactive = score below 0.9). A digest of the protocol: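 Human fetal (GW 16-19) neural progenitor spheres of 0.3 mm were plated on poly-D-lysine/laminin in N2 differentiation medium and exposed from day 0 for 120 h, with half-medium refresh at day 3. Viability was read as alamar blue resazurin-to-resorufin fluorescence against DMSO.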
Regarding `Cn1cc[nH]c1=S`, the result was inactive. Turning to `CCCC(CCC)C(=O)O`, the AC50 was 1030 µM (active). In the case of `Nc1ccn([C@@H]2O[C@H](CO)[C@@H](O)[C@@H]2O)c(=O)n1`, the molecule was called inactive.

Another assay is described as follows: VALA_MIGHUV2_WoundArea: VALA Sciences human Umbilical Vein Endothelial Cell Migration (MIGHUV) Assay, Area of Scratch Wound after Recovery (AID 2284316). Summed up: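 Wound-area endpoint read by fluorescence imaging of Hoechst-stained nuclei after a 24 h recovery period following scratch of HUVEC monolayers (9000 cells/well). Chemicals dosed within 30 min post-scratch, triplicate 6-point series, 0.1% DMSO vehicle; Cytochalasin D positive control.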
As for `CCCCCCCCCC`, the molecule was called inactive. For the molecule `Cn1cc[nH]c1=S`, the molecule was classed as inactive. Take `CCN(CC)C(=S)SSC(=S)N(CC)CC`: the molecule was classed as inactive.

The next assay is described as follows: CCTE_Mundy_HCI_iCellGluta_NOG_NeuriteLength: CCTE's Neurite Outgrowth Assay in iCellGluta cells for Neurite Length, Mundy Lab (AID 2284318). The method, then:
CCTE_Mundy_HCI_iCellGluta_NOG is a multiplexed, cell-based-readout assay that uses iCell GlutaNeurons from FUJIFILM Cellular Dynamics, Inc. (FCDI), human glutamatergic enriched neurons derived from induced pluripotent stem (iPS) cells, with measurements taken at 50.33 hours after chemical dosing in a microplate: 96-well plate.CCTE_Mundy_HCI_iCellGluta_NOG_NeuriteLength is one of four components of the CCTE_Mundy_HCI_iCellGluta_NOG assay. It measures neurite outgrowth related to neurite length using High Content Imaging of fluorescently labelled markers.Data from the assay component CCTE_Mundy_HCI_iCellGluta_NOG_NeuriteLength was analyzed at the endpoint CCTE_Mundy_HCI_iCellGluta_NOG_NeuriteLength in the positive analysis fitting direction relative to DMSO as the negative control and baseline of activity. Using a type of morphology reporter, loss-of-signal activity can be used to understand developmental effects.
Exposure starts 2 hours post-plating by adding 10 ul of the working solution to 90 ul of media in the wells for a 1/10 dilution. Forty-eight hours after chemical treatment cells are fixed by direct addition of 100 ul of warm (37C) Dulbecco's phosphate buffered saline (DPBS) fixative solution containing 8% paraformaldehyde, 8% sucrose, and 0.1% of 3 mg/ml Hoechst 33342 into each well. Primary antibodies are prepared by dilution in Immunocytochemical Staining Buffer (ISB), 10X Dulbecco's PBS, 0.1% Saponin, 5% Bovine Serum Albumin, 0.5% NaN3 (Sodium Azide) and betaIII-tubulin (rabbit anti-betaIII-tubulin, 1:800) followed by Alexa Fluor-488 secondary (1:500) to label neuronal cell bodies and neurites. A Cellomics ArrayScan VTi HCS Reader is used for automated image acquisition and analysis of neurite outgrowth.
As for `C[C@]12C=CC(=O)C=C1CC[C@H]1[C@@H]3C[C@@H](O)[C@](O)(C(=O)CO)[C@@]3(C)C[C@H](O)[C@@]12F`, the AC50 is 19.8 µM (active). For the molecule `Cn1cc[nH]c1=S`, the result was inactive. For the molecule `OC(O)(C(F)C(O)(O)C(F)(F)F)C(F)(F)F`, the molecule was classed as inactive. With `O=C(Cl)C(F)(F)C(F)(F)C(F)(F)C(=O)Cl`, the molecule was called inactive.

Take `FC(F)(F)C(F)(F)C(F)(F)C(F)(F)C(F)(F)C(F)(F)I`: the molecule was classed as inactive. With `FC(F)=C(F)C(F)(F)C(F)(F)C(F)(F)C(F)(F)C(F)(F)C(F)(F)F`, the result was inactive. On the same count and under the same terms, the value for `c1ccc2cc3ccccc3cc2c1` was “inactive”. As for `Nc1ccn([C@@H]2O[C@H](CO)[C@@H](O)[C@@H]2O)c(=O)n1`, the AC50 is 741 nM (active) and 1.09 µM (active).

Broadly, the AC50 is the concentration at which the activity in the assay is half-maximal.
